The whole screen tested about 310,000 compounds, of which about 17,000 (5.5%) were called active. A call without a number means that no potency is given here. Roughly 11% stayed inconclusive and do not appear here. Only a selection was taken, and actives are over-represented in it overall. Values without a mark were called inactive. Calls follow the shape of the dose curve; as a rule, active = well fitted inhibition curve with a large enough effect; inconclusive = small, poorly fitted or top-dose-only effect, or effect the other way; inactive = no such curve, though single readings can be large or run the other way.
Potency is read from the fitted curve at half-maximal effect.

In the experiment the target is Nuclear receptor ROR-gamma (Mus musculus) (UniProt P51450). Put plainly: qHTS for inhibitors of ROR gamma transcriptional activity. Also: nearly all actives have a fitted effect of over 60% in size. The following applies: Drosophila S2 Gal4-RORgamma UAS-luciferase reporter, 20 h; series mostly up to 53.6 µM. The gist of the method: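 Read-out: Photinus luciferase luminescence; inhibitors lower reporter signal. Insect Schneider cells with Gal4-ROR gamma fusion under metallothionein promoter, UAS reporter; 700 uM final copper sulfate induction, 20 hr, ambient temperature.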
Chain of Nuclear receptor ROR-gamma (Mus musculus) (P51450 whole entry, looked up, the tested form may be a part): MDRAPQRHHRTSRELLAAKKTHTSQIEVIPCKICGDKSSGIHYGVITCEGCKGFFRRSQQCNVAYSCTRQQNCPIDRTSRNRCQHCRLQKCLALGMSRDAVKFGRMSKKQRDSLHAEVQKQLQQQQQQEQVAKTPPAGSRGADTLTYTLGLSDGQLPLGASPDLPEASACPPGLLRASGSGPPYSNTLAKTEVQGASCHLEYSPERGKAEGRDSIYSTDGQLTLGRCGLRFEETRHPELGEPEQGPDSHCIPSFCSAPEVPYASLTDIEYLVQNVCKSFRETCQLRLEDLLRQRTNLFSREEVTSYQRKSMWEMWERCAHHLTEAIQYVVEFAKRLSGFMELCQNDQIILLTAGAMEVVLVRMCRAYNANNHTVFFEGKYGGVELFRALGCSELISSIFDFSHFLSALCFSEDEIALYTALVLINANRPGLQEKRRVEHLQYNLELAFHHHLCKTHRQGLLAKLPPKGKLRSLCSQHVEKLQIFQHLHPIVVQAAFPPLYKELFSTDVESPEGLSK
Turning to `Cc1cc2c(c(=O)n1Cc1ccccc1)C1O[C@](CCCCN3C(=O)c4ccccc4C3=O)(Cc3ccccc31)O2`, the activity change, negative = inhibition is 18.4% [at 10 µM]. For the compound `NC(=O)c1ccc(Nc2ccc3c(c2)CCC3)c([N+](=O)[O-])c1`, the Potency result is “inactive”. Still for that read-out and setting: as for `O=C(NCCOc1ccccc1)c1ccccc1`, the entry is “inactive”.

Take `Cc1ccc(S(=O)(=O)NCCC(=O)Nc2ccc(C)c(Cl)c2)cc1C`: the Potency result was “inactive”. In the case of `O=C(CN1C(=O)c2cccnc2Oc2ccc(Cl)cc21)Nc1ccc(F)cc1`, the Potency entry is “inactive”. On to `NNC(=O)CSc1nnc(-c2ccccc2)n1-c1ccccc1`, for which the Potency entry is “inactive”. On to `O=C(c1cccc(C(=O)N2CCN(c3ccc(F)cc3)CC2)c1)N1CCN(c2ccc(F)cc2)CC1`, for which the Potency result was “inactive”. `C=CCNC(=O)c1ccc2c3n(nc2c1)-c1ccc(C)cc1CO3`: the Potency is 7.08 µM (active). The same measure, in the same setting: then `Cc1c(CC(=O)NCC(=O)NCC(=O)O)c(=O)oc2cc3oc4c(c3cc12)CCCC4`, with “inactive”.

For the compound `CC(C)CCn1cnc2c1c(=O)n(CC(=O)NC(N)=O)c(=O)n2Cc1ccccc1`, the Potency entry is “inactive”. On the same count and under the same terms, as for `Nc1nc(CC(=O)CSc2ccc(Cl)cc2)nc(Nc2ccc(F)cc2)n1`, the figure is 14.1 µM (active); as for `COCCn1cnc2c1c(=O)n(Cc1ccc(Br)cc1)c(=O)n2Cc1ccccc1`, “inactive”. The same measure, in the same setting: then `CC(NC(=S)NNS(=O)(=O)c1ccc(C(C)(C)C)cc1)c1ccccc1` (configuration not stated), with 8.91 µM (active); and `CCOC(=O)c1ccc(NC(=O)C2CC(=O)Nc3nc4ccccc4n32)cc1` (configuration not stated), with “inactive”.

For `COc1cc(C(=S)NC2CCCCC2)ccc1O`, the Potency entry was “inactive”.

As for `Cc1nnc(N/N=C/C2CC=CCC2)[nH]c1=O` (configuration not stated), the Potency is 11.2 µM (active). Same read-out and setting: as for `CCc1ccc(NC(=O)CS(=O)CC(=O)NCCCc2ccccc2)cc1` (configuration not stated), the entry is “inactive”; as for `COc1ccccc1CNC(=O)C1CCN(S(=O)(=O)c2ccc3c(c2)OCCO3)CC1`, “inactive”. As for `O=C(Nc1nn(Cc2ccccc2F)cc1Br)c1cccs1`, the Potency result was “inactive”. Same read-out and setting: as for `Cn1cc(C(=O)c2ccc(Cl)cc2Cl)cc1C(=O)NN`, the entry is “inactive”; as for `O=C(CCS(=O)(=O)c1ccccc1)NC1CCCC1`, “inactive”; as for `COc1ccc(Cc2nc(-c3ccccn3)no2)cc1OC`, “inactive”. Same read-out and setting: then `Cc1ccc2c(c1)C(c1ccccc1)N(C(=O)c1ccc(F)cc1)CC(=O)N2` (configuration not stated), with “inactive”; and `CNC(=S)N1N=C(c2ccccc2)CC1c1ccc(Br)cc1` (configuration not stated), with 11.2 µM (active); and `CCOC(=O)CNc1nc(Cl)nc(Nc2ccccc2)n1`, with “inactive”.

For `Cc1cccc(CCNS(=O)(=O)c2ccc3c(c2)NC(=O)CO3)c1`, the Potency entry is “inactive”. Still for that read-out and setting: then `O=C(/C=C/c1ccc(F)cc1)NCCNC(=O)/C=C/c1ccc(F)cc1`, with “inactive”. Still for that read-out and setting: as for `O=C(N/N=C/c1ccc(Br)o1)c1cncc(Br)c1`, the figure is 5.62 µM (active). With `Cc1cccc([C@@H]2[C@@H]3C(=O)N(Cc4ccccc4)C(=O)[C@@H]3[C@]3(C)C(=O)N(c4ccc(Br)cc4)C(=O)N23)c1`, the Potency entry was “inactive”.

In the case of `COc1ccccc1N1CCN(S(=O)(=O)c2ccc3c(c2)NC(=O)CS3)CC1`, the Potency result is “inactive”.

Take `CCOC(=O)c1c(NC(=O)/C=C/c2ccco2)sc(C)c1C`: the Potency entry was “inactive”. For `COc1cc(NC(=S)NCc2ccco2)c(OC)cc1Cl`, the Potency is 7.08 µM (active). Still for that read-out and setting: as for `CC1=NN(/C(=N\c2nnc(C)s2)Nc2ccccc2)[C@H](c2ccc(C)cc2)S1`, the figure is 8.91 µM (active). Still for that read-out and setting: then `COc1ccc(NC(=O)c2nc(-n3nc(C)cc3C)ccc2Cl)cc1Cl`, with “inactive”; and `O=C(N/N=C/c1c[nH]c2ccccc12)c1ccccc1O`, with 5.62 µM (active). Still for that read-out and setting: then `CCOc1ccc(CCNC(=O)CCc2nnc3ccc(N4CCCC4)nn23)cc1OCC`, with “inactive”; and `Cc1occc(=O)c1OCc1c(Cl)cccc1Cl`, with “inactive”; and `Cc1c(NC(=O)c2cccnc2)c(=O)n(-c2ccccc2)n1C`, with “inactive”.

As for `Cc1ccc(NC(=O)NC(=O)c2ccccc2)cc1F`, the activity change, negative = inhibition was 8.25% [at 1.91 µM].

Take `C=CCOc1ccc(/C=N/n2cncn2)cc1OC`: the Potency result is “inactive”.

On to `Cc1ccc(C(=O)O/N=C(\N)c2ccccn2)cc1Cl`, for which the activity change, negative = inhibition is 35.7% [at 1.91 µM].

As to `Cc1ccccc1N1CCN(S(=O)(=O)c2ccc3ccccc3c2)CC1`, the Potency result is “inactive”. On the same count and under the same terms, as for `Cc1ccc(CNC(=O)c2c(-c3ccccc3)noc2C)cc1`, the entry is “inactive”; as for `CN(C)c1ccnc(Nc2ccc(F)cc2)c1C#N`, “inactive”.

Regarding `Cc1cccc(/C=N/NC(=O)CNc2cccc3ccccc23)n1`, the Potency is 14.1 µM (active). Still for that read-out and setting: as for `COCCc1nn2c(=O)cc(COC(=O)c3cc(OC)c(OC)c(OC)c3)nc2s1`, the entry is “inactive”; as for `Cc1ccnc2nc(C(=O)Nc3nnc(-c4ccccc4)o3)nn12`, 11.2 µM (active). As for `O=C(Nc1ccn(Cc2ccccc2)n1)c1cccc(F)c1`, the Potency entry was “inactive”.

As for `COc1ccc(NC(=O)CCn2ccnc2)c(OC)c1`, the Potency entry was “inactive”. Still for that read-out and setting: then `COC(=O)NNC1=CC(=O)CC(C)(C)C1`, with “inactive”; and `CC(=O)c1ccc(NC(=O)CCNS(=O)(=O)c2cc(Br)cnc2N)cc1`, with “inactive”; and `Cc1ccnc2nc(C(=O)OCC(=O)N(CC(C)C)CC(C)C)nn12`, with “inactive”.

For `COC(=O)CSc1nnc(NC(=O)CCc2ccccc2)s1`, the Potency result was “inactive”. On the same count and under the same terms, then `O=C(CCC1CCCN(C(=O)c2ccc(F)c(F)c2)C1)N1CCN(c2ccccn2)CC1` (configuration not stated), with “inactive”. Same read-out and setting: then `COc1cccc(NC(=O)C(C)Oc2ccccc2)c1` (configuration not stated), with “inactive”; and `COc1ccc(OC)c(C(O)c2nc3ccccc3n2C)c1` (configuration not stated), with “inactive”; and `Cc1nc2ccccc2n1CC(=O)N/N=C/c1cccnc1`, with “inactive”. On the same count and under the same terms, as for `COc1ccccc1Oc1nc(-c2cccnc2)nc2ccccc12`, the entry is “inactive”; as for `COC(=O)c1ccc(NC(=O)CSc2nnc(C3CC3)n2C)cc1`, “inactive”; as for `CC1CCCN(S(=O)(=O)c2ccc(C(=O)Nc3nnc(-c4ccncc4)o3)cc2)C1` (configuration not stated), “inactive”.

As to `CCCCc1nc2c(=O)[nH]c3ccccc3c2o1`, the Potency result was “inactive”.

In the case of `Cc1cc(N2C(=O)C(O)=C(C(=O)c3ccc(C)o3)C2c2ccc(OCc3ccccc3)cc2)no1` (configuration not stated), the Potency result was “inactive”. On the same count and under the same terms, then `COc1cccc(Cn2c(=O)c(C)nc3cnc(Oc4ccccc4)nc32)c1`, with “inactive”; and `COc1cccc(NC(=O)C2CCCN(c3ncnc4c3nc3n4CCCCC3)C2)c1` (configuration not stated), with “inactive”.

For `Cc1cc(C)cc(C(=O)OCC(=O)NCCNC(=O)COC(=O)c2cc(C)cc(C)c2)c1`, the Potency is 0.0708 µM (active). For the compound `COc1ccc(CCNC(=O)CCC(=O)NC2CCCCC2)cc1OC`, the Potency result was “inactive”. Take `Cc1ccc(SC(C)C(=O)NCc2ccc(F)cc2)cc1` (configuration not stated): the Potency result was “inactive”.

Source of the values: PubChem BioAssay AID2551 (National Center for Advancing Translational Sciences (NCATS), 2010).
